RORg inh: blocks mouse ROR gamma transcriptional activity. P51450. Drosophila S2 Gal4-RORgamma UAS-luciferase reporter, 20 h. Potency, µM (highest dose often 53.6 µM), usual class: inhibitors. 310,000 compounds, 5.4% hits; note: nearly all actives have a fitted effect of over 60% in size
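Read-out: Photinus luciferase luminescence; inhibitors lower reporter signal. Insect Schneider cells with Gal4-ROR gamma fusion under metallothionein promoter, UAS reporter; 700 uM final copper sulfate induction, 20 hr, ambient temperature.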
ELG1 DNA repair: ELG1-dependent DNA repair inhibition; HEK293T ELG1-luciferase reporter, luminescence, 16 h; DNA damage induced by 5-fluorouridine; Potency, µM (highest dose often 46.1 µM), most hits filed as inhibitors; 330,000 compounds, 2.3% hits; AID 504467; note: nearly all actives have a fitted effect of over 55% in size
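Luminescence from the luciferase reporter, measured 30 min after ONE-Glo reagent at room temperature, was the read-out. Beforehand, 2,000 cells per well were exposed for 16 hr at 37 °C to 5-fluorouridine together with compound or vehicle.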
VP16 counter: counter-screen for ROR gamma inhibitors: Gal4-VP16 reporter; Drosophila S2 Gal4-VP16 UAS-luciferase, luminescence, 20 h; Potency, µM (titrated, usually from 53.6 µM), most hits filed as inhibitors; 310,000 compounds, 3.5% hits; AID 2546;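 note: Gal4-VP16 expression switched on by copper sulfate through the metallothionein promoter; nearly all actives have a fitted effect of over 50% in size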
B2AR arrestin: recruits beta-arrestin to the human beta2-adrenergic receptor. 330,000 compounds, 0.02% hits. beta-arrestin recruitment to beta2AR, cell-based reporter. P07550. Potency, µM (top dose mostly 46.1 µM), hits mostly activators; note: nearly all actives have a fitted effect of over 65% in size
TSHR antagonist: blocks TSH signaling through the human TSH receptor; P16473; TSHR-expressing cells, TSH-stimulated cAMP HTRF, 2 h; stronger effect = lower value; activity change, negative = inhibition, % at 11.5 µM; 330,000 compounds, 0.2% hits; AID 504810;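 active = activity change below a set negative limit, meaning inhibition stronger than a set level, cut at about -70% in these data; inconclusive = activity change between two set negative limits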
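Cell-based HTRF cAMP assay; TSHR cells + compound, TSH EC80 (4nM final), 2 h, 37 deg C. Lysis with anti-cAMP cryptate and cAMP-d2, 30 min RT, read 665/620 nm.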
ELG1 FLuc counter: luciferase inhibition in cell-free luciferin readout for ELG1 hits. Potency, µM (series often up to 46.1 µM), actives largely listed as inhibitors. cell-free firefly luciferase luminescence counter-screen, ViewLux. 350 compounds, 3% hits. shares compounds with ELG1 DNA repair. AID 624247
ELG1 Luc conf: inhibits ELG1-dependent DNA repair in HEK293T cells, confirmed. shares compounds with ELG1 DNA repair. HEK293T ELG1-luciferase levels, luminescence; cells co-treated with 5-fluorouridine. Potency, µM (highest dose often 46.1 µM), actives largely listed as inhibitors. 670 compounds, 68% hits; note: nearly all actives have a fitted effect of over 55% in size
Target sequence (Q96QE3 whole entry, looked up): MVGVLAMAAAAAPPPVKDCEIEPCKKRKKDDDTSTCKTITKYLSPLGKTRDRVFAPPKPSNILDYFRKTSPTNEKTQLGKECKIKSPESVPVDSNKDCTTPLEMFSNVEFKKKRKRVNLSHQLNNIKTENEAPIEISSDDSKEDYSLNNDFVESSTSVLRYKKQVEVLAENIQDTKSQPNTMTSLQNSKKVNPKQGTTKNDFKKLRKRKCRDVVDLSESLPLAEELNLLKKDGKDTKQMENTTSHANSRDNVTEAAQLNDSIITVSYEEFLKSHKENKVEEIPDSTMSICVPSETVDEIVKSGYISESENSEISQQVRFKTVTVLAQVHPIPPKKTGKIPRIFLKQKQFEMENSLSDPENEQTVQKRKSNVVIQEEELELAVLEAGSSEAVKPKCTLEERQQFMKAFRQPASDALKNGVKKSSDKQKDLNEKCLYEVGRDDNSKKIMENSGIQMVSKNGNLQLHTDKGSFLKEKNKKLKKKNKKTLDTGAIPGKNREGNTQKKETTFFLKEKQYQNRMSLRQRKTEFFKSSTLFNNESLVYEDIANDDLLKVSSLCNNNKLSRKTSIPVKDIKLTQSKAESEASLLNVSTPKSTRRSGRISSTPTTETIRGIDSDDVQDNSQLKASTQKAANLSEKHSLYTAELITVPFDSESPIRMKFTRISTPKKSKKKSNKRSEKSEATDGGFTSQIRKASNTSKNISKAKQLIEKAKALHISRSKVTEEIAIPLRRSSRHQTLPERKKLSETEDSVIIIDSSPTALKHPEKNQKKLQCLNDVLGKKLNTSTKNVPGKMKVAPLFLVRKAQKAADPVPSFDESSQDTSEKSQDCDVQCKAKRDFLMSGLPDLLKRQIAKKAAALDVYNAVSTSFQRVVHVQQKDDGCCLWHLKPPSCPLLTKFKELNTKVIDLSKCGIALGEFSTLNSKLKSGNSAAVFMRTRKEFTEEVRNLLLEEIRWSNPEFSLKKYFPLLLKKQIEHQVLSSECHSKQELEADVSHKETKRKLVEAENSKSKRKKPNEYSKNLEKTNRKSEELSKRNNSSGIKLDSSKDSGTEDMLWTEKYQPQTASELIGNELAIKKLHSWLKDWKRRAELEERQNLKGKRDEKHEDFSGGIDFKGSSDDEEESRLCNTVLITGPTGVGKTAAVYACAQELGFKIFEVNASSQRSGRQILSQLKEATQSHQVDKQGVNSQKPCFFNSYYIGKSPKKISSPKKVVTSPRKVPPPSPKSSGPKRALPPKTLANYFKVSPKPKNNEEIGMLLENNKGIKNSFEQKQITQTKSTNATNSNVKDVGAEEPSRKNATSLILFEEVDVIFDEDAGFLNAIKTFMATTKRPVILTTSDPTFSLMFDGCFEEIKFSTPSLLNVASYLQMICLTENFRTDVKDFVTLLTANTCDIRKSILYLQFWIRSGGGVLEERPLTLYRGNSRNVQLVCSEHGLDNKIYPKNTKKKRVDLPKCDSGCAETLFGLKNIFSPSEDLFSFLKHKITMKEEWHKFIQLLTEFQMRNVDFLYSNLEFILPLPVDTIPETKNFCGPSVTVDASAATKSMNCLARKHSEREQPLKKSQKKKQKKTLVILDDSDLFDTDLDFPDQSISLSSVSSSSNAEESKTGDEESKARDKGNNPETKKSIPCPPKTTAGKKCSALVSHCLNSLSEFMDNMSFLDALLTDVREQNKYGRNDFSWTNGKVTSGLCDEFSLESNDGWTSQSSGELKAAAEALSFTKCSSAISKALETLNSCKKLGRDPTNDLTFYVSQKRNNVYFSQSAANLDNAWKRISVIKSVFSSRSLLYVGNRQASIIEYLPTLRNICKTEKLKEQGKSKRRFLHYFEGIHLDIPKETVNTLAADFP
ELG1-Luc MMS: confirmation of human ELG1 repair inhibitors, MMS stimulated; shares compounds with ELG1 DNA repair; HEK293T luciferase-tagged ELG1 level, MMS stimulated; Potency, µM (doses to about 46.1 µM), usual class: inhibitors; 670 compounds, 53% hits; note: nearly all actives have a fitted effect of over 60% in size
ELG1 5-FU: confirmation of ELG1 repair inhibitors: viability with 5FU; AID 624250; shares compounds with ELG1 DNA repair; cell viability with 5-FU, ELG1-dependent repair; Potency, µM (doses to about 46.1 µM), hits mostly cytotoxic; 670 tested, under 10 active;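 note: ELG1-luc HEK293T cells cotreated with 5-fluorouridine at 10 µM final; viability measured 16 h after compound addition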
ELG1 MMS viab: confirmation of ELG1 repair inhibitors: viability with MMS; Potency, µM (series often up to 46.1 µM), most hits filed as cytotoxic; Cell viability with MMS, ELG1-dependent DNA repair; shares compounds with ELG1 DNA repair; 670 compounds, 33% hits;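 note: ELG1-luc HEK293T cells co-treated with 10 µM MMS; viability read 16 h after compound addition; nearly all actives have a fitted effect of over 60% in size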
Cell viab unstim: unstimulated viability counter-screen for ELG1 repair hits; cell viability counter-screen, unstimulated, luminescence; 900 compounds, 8% hits; shares compounds with ELG1 DNA repair; AID 624252; Potency, µM (series often up to 45.9 µM), most hits filed as cytotoxic;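 note: compound exposure lasted 16 hours before reading; nearly all actives have a fitted effect of over 55% in size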
FLuc biochem: counter-screen for ELG1 repair inhibitors: firefly luciferase inhibition. shares compounds with ELG1 DNA repair. purified firefly luciferase, luminescence counter-screen. Potency, µM (highest dose often 57.5 µM), actives largely listed as inhibitors. 350 compounds, 10% hits
Large screens that a line does not name were inactive (follow-up assays come after a bar, where shown). This is a sample that favours compounds with a hit; in the whole collection about 7.5% have one here. Unless noted, calls come from the whole dose curve; as a rule, active = well fitted curve in the direction sought with a large enough effect; inconclusive = small, poorly fitted or top-dose-only effect, or another doubt; inactive = no such curve, though single readings can be large; an effect the other way counts as inactive or inconclusive.

CCOC(=O)C1(CCc2ccccc2)CCN(C(=O)c2cc(C)nc(C)n2)CC1	ELG1 DNA repair inconclusive
O=C(Nc1ccc(F)cc1)N(CCCN1CCOCC1)Cc1cc2cc3c(cc2[nH]c1=O)OCO3	none | ELG1 FLuc counter inactive | ELG1 Luc conf inconclusive | ELG1-Luc MMS inactive | ELG1 5-FU inactive | ELG1 MMS viab inactive | Cell viab unstim inconclusive | FLuc biochem inactive
CCn1c(=O)n(CC)c2cc(S(=O)(=O)N3CCC(c4ccccc4)CC3)ccc21	ELG1 DNA repair inconclusive | ELG1 FLuc counter inactive | Cell viab unstim inconclusive | FLuc biochem inactive
O=C(Cc1cccs1)NCc1ccco1	none
C[C@H](NC(N)=O)C(=O)Nc1ccc(N2CCOCC2)c(S(=O)(=O)Nc2ccc(Cl)cc2)c1	none (no result: RORg inh, VP16 counter)
O=C1c2cccc(OCc3ccc(F)cc3)c2CCN1Cc1ccc(F)cc1	RORg inh inconclusive, ELG1 DNA repair 4.1µM, VP16 counter inconclusive | ELG1 Luc conf 13µM | ELG1-Luc MMS 3.5µM | ELG1 5-FU inactive | ELG1 MMS viab 3.1µM | Cell viab unstim inconclusive
O=C(C1CCC1)N1CCc2cc(S(=O)(=O)N3CCCCC3)ccc21	ELG1 DNA repair inconclusive
CC[C@H](C)[C@H](NC(=O)[C@@H](NC(=O)CNC(=O)[C@@H](N)CC(C)C)[C@@H](C)O)C(=O)N1CCC[C@H]1C(=O)NCC(=O)O	none (no result: ELG1 DNA repair, B2AR arrestin, TSHR antagonist)
CCOC(=O)c1ccccc1NC(=O)COc1ccccc1	none
CCn1c(C)cc(C(=O)COC(=O)c2cccnc2SC)c1C	ELG1 DNA repair inconclusive (no result: RORg inh, VP16 counter) | Cell viab unstim inactive
COc1ccc(/C=N\NC(=O)c2ccccc2F)cc1COc1ccc(F)cc1	none
COc1nc(Nc2nc3ccccc3c(=O)[nH]2)nc2ccc(C)cc12	RORg inh inconclusive, ELG1 DNA repair 4.6µM, VP16 counter 5µM | ELG1 Luc conf 2.2µM | ELG1-Luc MMS 3.1µM | ELG1 5-FU inconclusive | ELG1 MMS viab inactive | Cell viab unstim inactive
Cc1ccccc1OCC(=O)N/N=C/c1cn(C)c2ccccc12	RORg inh inconclusive
Cc1cn(C2OC(COC(=O)c3ccccc3)C(OC(=O)c3ccccc3)C2OC(=O)c2ccccc2)c(=O)[nH]c1=O (stereo not given)	ELG1 DNA repair 4.6µM | ELG1 Luc conf 3.1µM | ELG1-Luc MMS inactive | ELG1 5-FU inconclusive | ELG1 MMS viab inconclusive | Cell viab unstim inactive
C=CCn1c(Oc2ccccc2F)nc2c1c(=O)n(C)c(=O)n2C	ELG1 DNA repair 4.11µM | ELG1 Luc conf 17.7µM | ELG1-Luc MMS 19.9µM | ELG1 5-FU inconclusive | ELG1 MMS viab inactive | Cell viab unstim inactive
Cc1ccc(-c2cc(C(=O)NCc3cccs3)no2)cc1	ELG1 DNA repair inconclusive | ELG1 FLuc counter inactive | Cell viab unstim inactive | FLuc biochem inconclusive
O=C(Nc1cc(Br)ccc1O)c1cnn2c(C(F)F)cc(C3CC3)nc12	ELG1 DNA repair 2.3µM | ELG1 Luc conf 1µM | ELG1-Luc MMS inactive | ELG1 5-FU inconclusive | ELG1 MMS viab inactive | Cell viab unstim inconclusive
CN(C)c1ccnc2sc3c(=O)n(-c4ccccc4)cnc3c12	ELG1 DNA repair 12µM | ELG1 FLuc counter inactive | ELG1 Luc conf 16µM | ELG1-Luc MMS inconclusive | ELG1 5-FU inactive | ELG1 MMS viab inactive | Cell viab unstim inconclusive | FLuc biochem inactive
CN1CCOc2ccc(S(=O)(=O)N3CCN(S(=O)(=O)c4c(F)cccc4F)CC3)cc21	none (no result: RORg inh, ELG1 DNA repair, VP16 counter)
O=C(O)c1cccc(Nc2nc(N3CCOCC3)nc(N3CCOCC3)n2)c1	none | ELG1 FLuc counter inactive | ELG1 Luc conf inactive | ELG1-Luc MMS inactive | ELG1 5-FU inactive | ELG1 MMS viab inactive | Cell viab unstim inactive | FLuc biochem inactive
COc1ccc(-n2nnc3c(=O)n(CC(=O)Nc4ccc5c(c4)OCCO5)cnc32)cc1OC	ELG1 DNA repair inconclusive
Cc1cc(S(=O)(=O)N(Cc2ccc(F)cc2)CC2CCCO2)ccc1-n1cnnn1 (stereo not given)	none
N#Cc1cnc(SCC(=O)Nc2ccccc2C(F)(F)F)nc1N	none
COc1ccccc1C(=O)COC(=O)c1ccccc1OCC(=O)Nc1ccc(SC(F)F)cc1	ELG1 DNA repair 4.6µM | ELG1 Luc conf 7.1µM | ELG1-Luc MMS inconclusive | ELG1 5-FU inconclusive | ELG1 MMS viab inactive | Cell viab unstim inactive
COc1ccc(C(=O)NC2CCN(CC(=O)Nc3cccc(OC)c3)CC2)cc1	none
O=C1NC[C@H](c2ccccc2)OC(=O)[C@@H](Cc2ccc(F)cc2)C/C=C\C[C@H]1CC(=O)N(CCO)Cc1ccccc1	ELG1 DNA repair 2.6µM (no result: RORg inh, VP16 counter) | ELG1 Luc conf 7.9µM | ELG1-Luc MMS 13µM | ELG1 5-FU inconclusive | ELG1 MMS viab inconclusive | Cell viab unstim inconclusive
COC1=C(N)C(=O)c2nc(-c3nc(C(=O)O)c(C)c(-c4ccc(OC)c(OC)c4O)c3N)ccc2C1=O	RORg inh 14µM, ELG1 DNA repair 0.82µM, VP16 counter inconclusive, TSHR antagonist -72 | ELG1 FLuc counter 2.5µM | ELG1 Luc conf 1.1µM | ELG1-Luc MMS 0.04µM | ELG1 5-FU 2.2µM | ELG1 MMS viab 0.056µM | Cell viab unstim 1.1µM | FLuc biochem inactive
COc1ccc(C(=O)N2CCc3cc(OC)c(OC)cc3C2c2ccc(OC)c(OC)c2)cc1OC (stereo not given)	ELG1 DNA repair 3.7µM | ELG1 Luc conf inconclusive | ELG1-Luc MMS inactive | ELG1 5-FU inconclusive | ELG1 MMS viab inactive | Cell viab unstim inactive
Cc1ccccc1Nc1oc(-c2ccccc2)nc1-c1cccs1	none (no result: ELG1 DNA repair, B2AR arrestin, TSHR antagonist)
CC(=O)N1CCN(C(=O)COC(=O)c2oc3ccccc3c2C)CC1	none (no result: RORg inh, VP16 counter)
Cc1ccc(S(=O)(=O)N2CCCCC2c2cccnc2)c(C)c1C (stereo not given)	ELG1 DNA repair 0.82µM | ELG1 FLuc counter inactive | ELG1 Luc conf 0.0141µM | ELG1-Luc MMS 14.1µM | ELG1 5-FU inactive | ELG1 MMS viab 19.9µM | Cell viab unstim inconclusive | FLuc biochem inactive
CCCC(=O)N1CCc2cc(OC)c(OC)cc2C1COc1ccccc1OC (stereo not given)	none | ELG1 FLuc counter inactive | ELG1 Luc conf 8.9µM | ELG1-Luc MMS inconclusive | ELG1 5-FU inactive | ELG1 MMS viab inconclusive | Cell viab unstim inactive | FLuc biochem inactive
O=C(Cc1ccccc1)NCC(=O)OCC(=O)c1ccc(Cl)cc1	none

Compound activity from PubChem BioAssay.
